# High-throughput results as filed in PubChem.
# A selection: hits, their analogues and other compounds. The true share with any hit is near 1.8%.
# Fam108B counter = blocks mouse Fam108B hydrolase in RBBP9 counter-screen; recombinant Fam108B, FP-Rh probe fluorescence polarization; hit rate 0.33% among 300,000; inhibition, % at 9.51 µM;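 active means inhibition above the screen mean inhibition plus 3 SD, computed separately per campaign, cut at about 18% in these data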;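 further: inhibitors lower polarization as less probe binds the enzyme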
# LYPLA1 counter = counter-screen for PME1 inhibitors: inhibitors of human LYPLA1; O75608; recombinant LYPLA1, FP-Rh probe fluorescence polarization; inhibition, % at 5.9 µM; hit rate 0.16% among 320,000; AID 2174;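 active means inhibition above the mean of all tested compounds plus 3 SD, set per campaign, cut at about 14% in these data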;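 further: inhibitors block serine hydrolase probe labeling of LYPLA1 so polarization falls; 0% = enzyme with DMSO and 100% = wells lacking LYPLA1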
# Target sequence (O75608 whole entry, looked up): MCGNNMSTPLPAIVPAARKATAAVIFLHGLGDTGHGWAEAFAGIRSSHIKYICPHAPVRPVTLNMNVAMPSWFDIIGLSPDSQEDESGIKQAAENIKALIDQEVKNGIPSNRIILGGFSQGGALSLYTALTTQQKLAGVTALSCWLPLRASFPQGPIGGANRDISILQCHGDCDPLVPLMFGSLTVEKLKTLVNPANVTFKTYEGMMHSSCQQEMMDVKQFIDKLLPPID
# PAD4 FP inh = PAD4 (human) enzyme inhibition; hit rate 0.41% among 330,000; recombinant PAD4, RCA probe fluorescence polarization; inhibition, % at 6.36 µM; AID 485272;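 active means percent inhibition above a cutoff equal to the mean of all tested compounds plus 3 SD, cut at about 15% in these data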;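 further: 0% = PAD4 with RCA probe and DMSO and 100% = probe without PAD4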
# GSTO1 counter = counter-screen for RBBP9 inhibitors: inhibitors of human GSTO1; P78417; recombinant GSTO1, activity-based probe fluorescence polarization; inhibition, % at 5.96 µM; hit rate 1.1% among 300,000; AID 1974;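 active means inhibition above the campaign mean inhibition plus 3 SD, cut at about 35% in these data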;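 further: 0% = GSTO1-1 with DMSO and 100% = wells lacking GSTO1-1 enzyme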
# LYPLA2 inh = blocks human lysophospholipase 2, a PME1 counter-screen; inhibition, % at 5.9 µM; AID 2177; recombinant LYPLA2, FP-Rh probe fluorescence polarization; O95372; hit rate 0.38% among 320,000;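 active means inhibition above the screen-wide mean plus 3 SD, limit set per campaign, cut at about 26% in these data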;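 further: 0% = LYPLA2 with DMSO and 100% = wells lacking LYPLA2 enzyme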
# Target sequence (O95372 whole entry, looked up): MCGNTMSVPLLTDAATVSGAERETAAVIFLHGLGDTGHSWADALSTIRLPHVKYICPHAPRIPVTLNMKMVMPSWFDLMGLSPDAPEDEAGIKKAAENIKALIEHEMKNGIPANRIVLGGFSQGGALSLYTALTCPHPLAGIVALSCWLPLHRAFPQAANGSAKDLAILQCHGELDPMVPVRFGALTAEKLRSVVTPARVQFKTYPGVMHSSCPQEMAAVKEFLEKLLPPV
# PME-1 primary = PME-1 (human) inhibition | recombinant PME-1, FP-Rh probe fluorescence polarization | inhibition, % at 5.9 µM | hit rate 0.53% among 320,000 | AID 2130;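 active means inhibition above the campaign mean of all compounds plus 3 SD, cut at about 26% in these data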;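 further: competitive labeling of PME-1 active site by serine hydrolase directed probe; 0% = PME-1 with DMSO and 100% = wells lacking PME-1 enzyme; inhibitors block probe labeling so polarization falls and inhibition rises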
# Fam108b inh conf = confirmation of mouse Fam108b serine hydrolase inhibitors; inhibition, % at 9.51 µM; shares compounds with Fam108B counter; hit rate 44% among 930; recombinant Fam108b, FP-Rh probe fluorescence polarization;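 active means inhibition above a limit from the primary screen, the mean over all compounds plus 3 SD, cut at about 19% in these data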;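 further: 0% = median of active Fam108b wells and 100% = catalytically dead S170A mutant; inhibitors free the probe so polarization falls as inhibition rises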
# Fam108b inh = inhibits mouse Fam108b in gel-based ABPP | recombinant Fam108b, fluorophosphonate probe | shares compounds with Fam108B counter | inhibition, % at 20 µM | hit rate 44% among 260; in the data active means inhibition above about 40%
# GSTO1 confirm = GSTO1 (human) inhibition, confirmation. shares compounds with GSTO1 counter. recombinant GSTO1, probe fluorescence polarization. inhibition, % at 5.96 µM. hit rate 54% among 2,400;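 active means inhibition above the primary screen's cutoff, its mean inhibition plus 3 SD, cut at about 35% in these data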;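 further: loss of polarization as inhibitors block binding of rhodamine sulfonate ester activity probe; 0% = GSTO1 with DMSO and 100% = wells lacking GSTO1 enzyme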
# Starred values were filed as active, the others as inactive; / = no result given; + = active, no number.
SMILES,Fam108B counter,LYPLA1 counter,PAD4 FP inh,GSTO1 counter,LYPLA2 inh,PME-1 primary,Fam108b inh conf,GSTO1 confirm,others
Cc1ccc2oc(=O)c(/C=C(\O)c3cccs3)nc2c1,1,0,1,40*,0,4,/,7,
CCCCCC1CC(CC(=O)O)C(=O)O1 (centres undefined),-1,0,4,6,1,0,/,/,
COCCn1c(N)c(C(=O)OCc2ccccc2)c2nc3ccccc3nc21,42*,-7,5,70*,-8,-4,-2,58*,
CN(C)c1ncc(C2=C(Cl)C(=O)C(N3CCCC3)=C(Cl)C2=O)s1,26*,-3,7,88*,0,4,-4,81*,
O=C(Nc1ccc(Cc2ccncc2)cc1)c1ccc(Cl)c([N+](=O)[O-])c1,-3,-4,-5,-4,-8,4,/,/,
C=C[C@H]1CN2CC[C@H]1C[C@H]2[C@H](O)c1ccnc2ccc(OC)cc12,1,0,-1,0,1,-3,/,/,
COc1cc(C2Nc3cccc4cccc(c34)N2)cc(OC)c1OC(C)=O,34*,-3,-7,49*,3,23,1,4,
O=C(O)C1Nc2ccc(Br)cc2C2C=CCC12 (centres undefined),55*,-1,8,51*,22,-14,35*,49*,Fam108b inh=40*
CCCCNC(=O)Oc1c(Br)cc2sc(=O)oc2c1Br,26*,-1,-10,66*,-2,-10,1,19,
COCCCNC(=O)CN1C(=O)CSc2ncccc21,-1,1,-4,2,-1,-2,/,/,
CCN(c1ccccc1)S(=O)(=O)c1ccc(Cl)c(NC(=O)COC(=O)c2cc(O)c3ccccc3c2O)c1,20*,0,26*,51*,7,40*,48*,27,
CC(=O)OC(C)=O,/,2,-4,/,-5,5,/,/,
CN1C(=O)/C(=C/c2ccc(-c3ccccc3[N+](=O)[O-])o2)SC1=Nc1ccc(Cl)c(C(=O)O)c1,30*,0,12,72*,3,12,11,79*,
COc1ccc(NN=C(C=NO)C(=O)c2ccc(OC)cc2)cc1,/,/,/,/,/,/,/,/,Fam108b inh=0
Cc1oc2c(c1C(=O)c1ccccc1)C(=O)C(=O)c1ccccc1-2,55*,10,74*,85*,14,29*,35*,91*,Fam108b inh=25
COc1ccc(-c2cc(C(=O)OC(C)C(=O)Nc3c(C)n(C)n(-c4ccccc4)c3=O)c3ccccc3n2)cc1 (centres undefined),-3,0,-2,0,12,-5,/,/,
Cc1ccc(/C=C2\SC(=S)N(/N=C/c3cc([N+](=O)[O-])ccc3O)C2=O)o1,25*,-4,-1,50*,2,5,26*,43*,
Cn1c2ccccc2c(=O)n2c(=O)c3ccccc3cc12,29*,2,69*,78*,13,7,6,12,
CCN(C(=N)N=C(N)N)c1ccccc1,-1,1,3,2,3,-9,/,/,
COc1cccc2c1C(=O)c1c(O)c3c(c(O)c1C2=O)C[C@@](O)(C(C)=O)C[C@@H]3O[C@H]1C[C@H](N)[C@H](O)[C@H](C)O1,/,/,/,/,/,/,/,/,Fam108b inh=0
OCCNC(=S)Nc1ccc(Cl)c(Cl)c1,1,-2,2,4,2,-6,/,/,
O=C(N/N=C/c1cc([N+](=O)[O-])ccc1O)c1c[nH]c2ccccc12,10,-5,4,-7,-9,13,/,/,
COc1ccc(NS(=O)(=O)NC(=O)c2c[nH]c3ccccc23)cc1,-2,-1,-3,-2,7,-5,/,/,
CC(C)c1cccc(C(C)C)c1NC(=O)CN1C(=O)NC2(CCCC2)C1=O,-2,-5,3,5,-1,3,/,/,
COc1ccc(NC(=S)NNc2ccc(S(=O)(=O)Nc3ccccc3C(=O)O)cc2[N+](=O)[O-])cc1,52*,4,9,67*,9,50*,15,80*,
